{"source": "PubChem BioAssay AID720700", "about": "(The Scripps Research Institute Molecular Screening Center, 2013)", "note": "Among all 370,000 compounds or so, about 3,100 (0.84%) were called active. The sample as a whole holds a higher share of actives than the screen did. Values without a mark were called inactive. Cut-off read from the data, not from the text of the source: active = inhibition above about 9.5%; inactive = the rest.", "data": [{"target": "1-phosphatidylinositol 4,5-bisphosphate phosphodiesterase gamma-1 (Homo sapiens) (UniProt P19174)", "sequence (P19174 whole entry, looked up)": "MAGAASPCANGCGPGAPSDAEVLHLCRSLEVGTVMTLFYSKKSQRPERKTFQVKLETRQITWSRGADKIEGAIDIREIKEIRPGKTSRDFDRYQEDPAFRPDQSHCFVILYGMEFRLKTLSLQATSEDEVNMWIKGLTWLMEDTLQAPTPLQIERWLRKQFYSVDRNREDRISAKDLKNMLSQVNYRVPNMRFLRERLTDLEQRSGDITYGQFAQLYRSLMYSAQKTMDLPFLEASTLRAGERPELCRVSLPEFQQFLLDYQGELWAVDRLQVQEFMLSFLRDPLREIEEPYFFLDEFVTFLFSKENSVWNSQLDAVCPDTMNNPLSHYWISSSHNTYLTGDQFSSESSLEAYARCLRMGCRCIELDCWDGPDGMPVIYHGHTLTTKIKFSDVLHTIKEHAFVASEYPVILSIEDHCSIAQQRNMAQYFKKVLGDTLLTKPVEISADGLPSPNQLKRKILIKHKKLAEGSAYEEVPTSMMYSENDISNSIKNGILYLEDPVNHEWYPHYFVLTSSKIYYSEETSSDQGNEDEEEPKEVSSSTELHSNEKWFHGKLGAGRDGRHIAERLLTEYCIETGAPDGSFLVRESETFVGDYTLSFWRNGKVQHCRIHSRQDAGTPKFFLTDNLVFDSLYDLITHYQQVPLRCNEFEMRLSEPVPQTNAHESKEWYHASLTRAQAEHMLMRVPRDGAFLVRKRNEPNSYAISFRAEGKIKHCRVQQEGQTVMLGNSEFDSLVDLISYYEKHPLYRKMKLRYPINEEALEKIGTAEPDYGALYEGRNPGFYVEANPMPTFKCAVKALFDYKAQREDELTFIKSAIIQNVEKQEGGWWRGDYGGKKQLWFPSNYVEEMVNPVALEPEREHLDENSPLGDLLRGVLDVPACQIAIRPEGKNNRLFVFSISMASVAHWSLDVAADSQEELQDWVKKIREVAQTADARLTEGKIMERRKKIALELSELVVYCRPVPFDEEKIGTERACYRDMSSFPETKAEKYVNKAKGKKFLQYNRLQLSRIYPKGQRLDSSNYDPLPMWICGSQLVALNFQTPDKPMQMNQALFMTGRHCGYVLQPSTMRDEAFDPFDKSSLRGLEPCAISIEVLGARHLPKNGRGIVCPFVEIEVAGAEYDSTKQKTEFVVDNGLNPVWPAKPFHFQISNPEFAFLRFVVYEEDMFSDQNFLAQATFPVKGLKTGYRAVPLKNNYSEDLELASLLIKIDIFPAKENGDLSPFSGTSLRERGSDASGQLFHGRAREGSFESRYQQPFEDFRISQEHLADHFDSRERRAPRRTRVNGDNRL", "test": "blockers of human PLCG1 activity – biochemical, fluorescence, purified enzyme, primary screen (AID 720700)", "settings": "purified PLC-gamma1, fluorogenic substrate, at 12.2 µM, hits give high values", "values": [{"smiles": "O=C(NCC12CC3CC(C1)CC(CNC(=O)N1CCCC1)(C3)C2)N1CCCC1", "inhibition": "-0.47%"}, {"smiles": "CN(C)S(=O)(=O)c1cccc(NC(=O)COc2ccc3ccccc3c2)c1", "inhibition": "2.81%"}, {"smiles": "COc1ccc2[nH]c3c(c2c1)CCN1C(=O)C(CC(=O)NCCc2ccccn2)C[C@H](C(=O)N2CCOCC2)[C@@]31C", "note": "(stereo not given in full)", "inhibition": "0.01%"}, {"smiles": "CC(=O)N1CCc2cc(S(=O)(=O)NCCC(=O)N3CCCC3)ccc21", "inhibition": "1.19%"}, {"smiles": "COc1ccc(N2CCN(CCNS(=O)(=O)c3ccc(Cl)s3)CC2)cc1", "inhibition": "-2.58%"}, {"smiles": "O=C1c2ccccc2C(O)N1Cc1ccccc1Cl", "note": "(stereo not given)", "inhibition": "-1.89%"}, {"smiles": "Cc1ccc(C(=O)C(=S)N2CCOCC2)cc1", "inhibition": "0.9%"}, {"smiles": "CN(CC(=O)NC1CCCCC1)S(=O)(=O)c1cccc2cccnc12", "inhibition": "-1.31%"}, {"smiles": "Cc1ccc(Cn2ccc(NC(=O)C3C4CCC(C4)C3C(=O)O)n2)cc1", "note": "(stereo not given)", "inhibition": "9.61% (active)"}, {"smiles": "CCOC(=O)C1CCN(C(=O)C(C)(C)NC(=O)Nc2ccccc2Cl)CC1", "inhibition": "0.94%"}, {"smiles": "O=C(c1ccccc1)c1ccc(-c2ccccc2C(=O)NC2CCCCN(Cc3ccc(Cl)cc3)C2=O)cc1", "note": "(stereo not given)", "inhibition": "1.5%"}, {"smiles": "COCCNC(=O)C(c1ccc(C)cc1)N(C(=O)CCC(=O)Nc1ccccn1)c1cccc(C)c1", "note": "(stereo not given)", "inhibition": "5.63%"}, {"smiles": "Cc1ccc(C(=O)N(Cc2ccccn2)CC2CCCO2)cc1", "note": "(stereo not given)", "inhibition": "0.65%"}, {"smiles": "O=C1Nc2ccccc2OC1CC(=O)N1CCCCCCC1", "note": "(stereo not given)", "inhibition": "-0.62%"}, {"smiles": "Cc1c[nH]c2cccc(-c3ccc(Cl)cc3)c12", "inhibition": "-12%"}, {"smiles": "COc1ccccc1CCNC(=O)CN1C(=O)NC2(CCCC2)C1=O", "inhibition": "10.4% (active)"}, {"smiles": "CC(C)(C)OC(=O)NCc1cc(F)ccc1/C=C/S(=O)(=O)NCCc1ccccc1", "inhibition": "2.46%"}, {"smiles": "C=CC1=C(C(=O)O)N2C(=O)[C@@H](NC(=O)/C(=N\\OCC(=O)O)c3csc(N)n3)[C@H]2SC1", "inhibition": "23.4% (active)"}, {"smiles": "CCOC(=O)[C@]12CCCC=C1N(CCCOC)C(=O)[C@@H]2CC(=O)N1CCOCC1", "inhibition": "10.2% (active)"}, {"smiles": "COc1ccc(C(=O)CC(=O)c2ccc(C)cc2)c(O)c1", "inhibition": "-16%"}, {"smiles": "O=C(Nc1ccccc1Cl)/C(Cl)=C(\\Cl)S(=O)c1ccccc1", "note": "(stereo not given)", "inhibition": "12.4% (active)"}, {"smiles": "Cc1ccc(C2CC(c3cccc(NS(C)(=O)=O)c3)=NN2S(C)(=O)=O)cc1", "note": "(stereo not given)", "inhibition": "2.31%"}, {"smiles": "CC(C)C(NC(=O)C1CCC(C(C)(C)C)CC1)C(=O)NCCCN1CCCCC1", "note": "(stereo not given)", "inhibition": "10.2% (active)"}, {"smiles": "Cc1cc(NC(=O)c2ccccc2C)no1", "inhibition": "3.09%"}, {"smiles": "CCn1c(=O)n2n(c1=O)[C@@]1(C=C3CCCC[C@H]32)N=C(NC(=O)c2ccccc2)N(Cc2ccccc2)[C@H]1Cc1ccccc1", "inhibition": "-12.3%"}]}]}
